Results on 40 molecules are retold here after PubChem BioAssay (NCATS).

Where “and” joins values, the source holds several entries; their conditions need not be identical. Equal entries are not always repeated. Records with an inconclusive call do not appear. Entries that show only a call come without a potency. Where a structure was tested more than once in an assay, its records may differ in their call. Calls of active or inactive are those of the source. Calls follow the shape of the full dose curve.
Potency is read from the fitted curve at half-maximal effect.

The nature of the experiment: Cytotoxicity counterscreen for inhibitors of SARS-CoV-2 cell entry (AID 1645845). Also: nearly all actives have a fitted effect of over 50% in size. Conditions: cell viability (SARS-CoV-2 entry assay cells); series mostly up to 57.1 µM. The source says: Assay Provider: Wei Zheng, Ph.D.
National Center for Advancing Translational Sciences, National Institute of Health, Rockville, MD.
SARS-CoV-2 spike protein, within the viral envelope, mediates viral attachment and infection of host cells. The SARS-CoV-2 spike protein specifically binds to the host receptor ACE2 (Angiotensin-converting enzyme 2). This interaction promotes endocytosis of the viral particle, additional events lead to viral-host cell membrane fusion and release of the viral contents, allowing viral replication.
While SARS-CoV-2 requires BSL-3 facilities for live virus work, pseudo-typed partices (PP) that incorporate SARS-CoV-2 spike proteins without replication elements could facilitate studies on viral entry mechanisms in a BSL-2 setting. This PP cell entry assay could also enable screening of small molecule compound libraries in BSL-2 setting to identify inhibitors of SARS-CoV-2 cell entry. To eliminate false positive compounds, ATP content cytotoxicity assay was screened in the same cell line.
SEQUENCE No. (e.g., 1, 2, 3, etc.); […] (e.g., Cells, Incubation, Reagent, etc.); VALUE and DESCRIPTION.
1. Cells. Seed 1500 HEK293-ACE2 cells (Expi293F with stable expression of human ACE2) in 2 uL/well media (DMEM, 10% FBS, 1x L-glutamine, 1x Pen/Strep, 1 ug/ml puromycin) in white 1536-well assay plates (Greiner #782073).
2. Incubation. Incubate at 37 C with 5% CO2 overnight (~16 h).
3. Compounds. Dispense 23 nL/well compounds in DMSO via pin transfer.
4. Incubation. Incubate for 1 h at 37C 5% CO2.
5. Reagent. Dispense 2 uL/well of media (DMEM, 10% FBS, 1x L-glutamine, 1x Pen/Strep, 1 ug/ml puromycin).
6. Incubation. Incubate at for 48h at 37C 5% CO2
7. Reagent. Dispense 4 uL/well of ATPLite 1step luminescence assay reagent (PerkinElmer #6016739).
8. Incubation. Incubate for 15 min at room temperature.
9. Detection. Read luminescence signal (Viewlux plate reader, PerkinElmer). Data was normalized with wells containing cells as 100%, and wells without cells (media only control) as 0%.
Regarding `CCOC(=O)NNc1ccc(N(CC)CC(C)O)nn1` (stereo not given), the Potency result was “inactive”.

For the molecule `CCn1cc(C(=O)O)c(=O)c2cnc(N3CCCC3)nc21`, the activity change, negative = cytotoxicity is 1.65% [at 11.3 µM] (inactive).

`Cc1ccccc1C(=O)N1CC/C(=N\OS(=O)(=O)O)c2ccc(Cl)cc21`: the Potency entry was “inactive”.

Consider `COc1ccc2c(c1OC)C(=O)O[C@H]2[C@@H]1c2cc3c(cc2CCN1C)OCO3`, for which the Potency entry was “inactive”.

On to `CNC(=O)c1c(I)c(NC(C)=O)c(I)c(C(=O)O)c1I`, for which the Potency entry is “inactive”.

Turning to `COCCOC(=O)C1=C(C)NC(C)=C(C(=O)OC(C)C)C1c1cccc([N+](=O)[O-])c1` (stereo not given), the Potency entry is “inactive”.

Regarding `CCCc1ccc(OCC(=O)N2CCN(C(=O)COc3ccc(CCC)cc3OC)CC2)c(OC)c1`, the Potency entry is “inactive”.

Regarding `CN1CCC[C@@H]1c1cccnc1`, the Potency entry is “inactive”.

For `CO/N=C(/C(=O)N[C@@H]1C(=O)N2C(C(=O)[O-])=C(C[n+]3ccn4ncccc43)CS[C@H]12)c1nsc(N)n1`, the Potency entry was “inactive”.

Consider `CCS(=O)(=O)CCn1c([N+](=O)[O-])cnc1C`, for which the Potency result is “inactive”.

Turning to `COCC(=O)Nc1c(I)c(C(=O)NCC(O)CO)c(I)c(C(=O)N(C)CC(O)CO)c1I` (stereo not given), the Potency result is “inactive”.

As to `CO[C@@]1(NC(=O)CSC[C@@H](N)C(=O)O)C(=O)N2C(C(=O)O)=C(CSc3nnnn3C)CS[C@@H]21`, the Potency entry is “inactive”.

As for `CN1C[C@@H]2C[C@H]1CN2c1cc2c(cc1F)c(=O)c(C(=O)O)cn2C1CC1`, the Potency result was “inactive”.

For the molecule `CCCCCCCCCCCCSCCOCCO`, the Potency result was “inactive”.

In the case of `Nc1ccc(S(=O)(=O)Nc2ccnn2-c2ccccc2)cc1`, the Potency entry is “inactive”.

Turning to `COc1cc2c(Nc3ccc(Br)cc3F)ncnc2cc1OCC1CCN(C)CC1`, the Potency result is “inactive and 31.6 µM (active)”.

As for `Nc1ccc(S(=O)(=O)Nc2ccc(Cl)nn2)cc1`, the Potency result was “inactive”.

In the case of `CCCCCCCCCCCCCCCCCC(=O)OCC(O)CO` (stereo not given), the Potency result was “inactive”.

Turning to `CC(=O)O[C@@H]1CC2C3CCc4cc(OC(=O)c5ccccc5)ccc4C3CCC2(C)[C@H]1OC(C)=O` (stereo not given in full), the Potency result was “inactive”.

Take `O=C(OOC(=O)c1ccccc1)c1ccccc1`: the Potency entry was “inactive”.

With `CC(C)Cc1ccc(C(C)C(=O)O)cc1` (stereo not given), the Potency entry was “inactive”.

`O=C(O)CNC(=O)c1ccccc1`: the Potency result was “inactive”.

As for `CC(=O)CC(c1ccccc1)c1c(O)c2ccccc2oc1=O` (stereo not given), the Potency entry was “inactive”.

Take `C[N+]1(C)CCCC(OC(=O)C(O)(c2ccccc2)c2ccccc2)C1` (stereo not given): the Potency entry was “inactive”.

For `OCCOCCN1CCN(C2=Nc3ccccc3Sc3ccccc32)CC1`, the Potency entry is “inactive”.

For the molecule `CCn1cc(C(=O)O)c(=O)c2cnc(N3CCNCC3)nc21`, the Potency entry is “inactive”.

As to `O=C(O)C[C@H](O)C[C@H](O)/C=C/c1c(C2CC2)nc2ccccc2c1-c1ccc(F)cc1`, the Potency result was “inactive”.

Consider `NS(=O)(=O)c1cc(C(=O)O)cc(N2CCCC2)c1Oc1ccccc1`, for which the Potency entry is “inactive”.

In the case of `CC(CC(C#N)(c1ccccc1)C(C)C)N(C)C` (stereo not given), the Potency entry is “inactive”.

Turning to `CN1C(C(=O)Nc2ccccn2)=C(O)c2sccc2S1(=O)=O`, the Potency result is “inactive”.

`CCCCC(CC)CN1CN(CC(CC)CCCC)CC(C)(N)C1` (stereo not given): the Potency result was “inactive”.

On to `O=c1[nH]c(=O)n([C@H]2C[C@H](O)[C@@H](CO)O2)cc1F`, for which the Potency result was “inactive”.

Turning to `CC1COc2c(N3CCN(C)CC3)c(F)cc3c(=O)c(C(=O)O)cn1c23` (stereo not given), the Potency entry was “inactive”.

On to `Cc1c(Nc2ncccc2C(=O)O)cccc1C(F)(F)F`, for which the Potency entry was “inactive”.

As to `Nc1nc(-c2ccccc2)c(Br)c(=O)[nH]1`, the Potency result is “inactive”.

Take `CN1C(=O)NC(=O)C(C)(C2=CCCCC2)C1=O` (stereo not given): the Potency entry is “inactive”.

As to `NC(=O)c1ccccc1O`, the Potency entry was “inactive”.

In the case of `NS(=O)(=O)c1cc2c(cc1C(F)(F)F)NC(Cc1ccccc1)NS2(=O)=O` (stereo not given), the Potency result is “inactive”.

Turning to `C#CC(O)(C=CCl)CC` (stereo not given), the Potency result is “inactive”.

Consider `CC(O)(P(=O)(O)O)P(=O)(O)O`, for which the Potency entry is “inactive”.
